Assay results: PubChem BioAssay (Tox21)
Inconclusive results are not listed. A call without a number means that no potency is given here. Activity calls are given as the source filed them. Calls follow the shape of the full dose curve.

Assay: qHTS assay to identify small molecule agonists of the NFkB signaling pathway - cell viability counter screen (AID 1159515); also: nearly all actives have a fitted effect of over 55% in size
Conditions: NFkB-bla ME-180 viability, CellTiter-Glo luminescence, 5 h; series mostly up to 61 µM
From the text: National Center for Advancing Translational Sciences [NCATS]
NIH Chemical Genomics Center [NCGC]
U.S. Environmental Protection Agency [EPA]
National Institutes of Environmental Health Sciences [NIEHS]
National Toxicology Program [NTP]
U.S. Food and Drug Administration [FDA]
Transcription factors and their stimulated target gene expression play pivotal roles across many cellular processes including responses to environmental stimuli. Proper regulation of associated pathways is critical to maintain cell health and function. Constitutive activation of transcription factor pathways has been implicated in tumors as it may block cellular functions such as apoptosis and lead to invasion and metastasis. One important transcription factor that stimulates gene expression in response to cytokines, UV radiation, and other stimuli is nuclear factor-kappa B (NFkB). To measure activation of the NFkB pathway, the CellSensor NFkB-bla ME-180 cell line (Life Technologies, Carlsbad, CA) that stably expresses beta-lactamase reporter gene under the regulation of a NF-kB response element was used. This assay allows measurement of the NFkB pathway activity induced by compounds in a ME-180 cell line. This system quantitates NF-kB activity using a FRET-based assay system where beta-lactamase expression disrupts FRET, allowing for fluorescent measurement of activity. This cell line has been used to screen the Tox21 10K compound library and to identify compounds that induce the NFkB pathway activity. The cytotoxicity of the Tox21 compound library against the NFkB-bla ME-180 cell line was tested in parallel by measuring cell viability using the CellTiter-Glo assay in the same wells.
Tox21 Assay Protocol Summary:
NFkB-bla ME-180 cells were dispensed at 2,000 cells/6 uL of assay medium per well into black wall/clear-bottom 1536-well plates using a Multidrop Combi (ThermoFisher Scientific, Waltham, MA) dispenser. After the assay plates were incubated at 37 C and 5% CO2 for an overnight, 23 nL of compounds dissolved in DMSO, positive controls or DMSO only was transferred to the assay plate by a Pintool station (Kalypsys, San Diego, CA). The assay plates were incubated at 37 C and 5% CO2 for 5 hr. One uL of LiveBLAzer B/G FRET substrate (Life Technologies) was added using a Flying Reagent Dispenser (Aurora Discovery, San Diego, CA) and the plates were incubated at room temperature for 1.5 hr. Fluorescence intensity (405 nm excitation, 460 nm and 530 nm emissions) was measured using an Envision plate reader (PerkinElmer, Shelton, CT). For cytotoxicity, 3 ul/well of CellTiter-Glo reagent was added into the assay plates using an FRD. After 30 min incubation at room temperature, the luminescence intensity was measured using a ViewLux plate reader (PerkinElmer).

Structure (SMILES) | Potency
COc1cc(NC(=O)CC(C)=O)c(OC)cc1Cl | inactive
CC(C)(CO)CO | inactive
CCCOCC(C)O (stereo not given) | inactive
CC(=O)c1nccs1 | inactive
Oc1ccc(Cc2ccccc2O)cc1 | inactive
CC(=O)OC/C=C(\C)CCC=C(C)C | inactive
O=C(Cl)c1ccc(C(=O)Cl)cc1 | inactive
CC(=O)OCCC(C)C | inactive
CCCCCCCCCCCCCC(=O)O | inactive
CCCCCCCCO | inactive
C[Si](C)(C)N[Si](C)(C)C | inactive
CC(C)c1ccc(C(C)C)cc1 | inactive
Nc1cccc(N)n1 | inactive
CCc1cccc(CC)c1N | inactive
CCCCCCCCC(=O)O | inactive
O=C(c1ccccc1)c1ccc(O)c(O)c1O | inactive
COc1ccc(N)c(OC)c1 | inactive
OC[C@H]1O[C@@H](Oc2ccc(O)cc2)[C@H](O)[C@@H](O)[C@@H]1O | inactive
COc1c(Cl)ccc(Cl)c1C(=O)O | inactive
CC(COCC(C)OC(=O)c1ccccc1)OC(=O)c1ccccc1 (stereo not given) | inactive

Structure (SMILES) | Potency
OCC(CO)(CO)CO | inactive
CCCCCCC(=O)O | inactive
C1CCCNCC1 | inactive
O=C(O)C1=NN(c2ccc(S(=O)(=O)O)cc2)C(=O)C1 | inactive
CC(=O)CC(=O)N(C)C | inactive
Nc1cccc(C(F)(F)F)c1 | inactive
NC(N)=S | inactive
COC(=O)/C=C\C(=O)OC | inactive
O=[N+]([O-])c1ccccc1C(F)(F)F | inactive
CC[N+](CC)(CC(=O)Nc1c(C)cccc1C)Cc1ccccc1 | inactive
CCCCC(CC)COC(=O)c1ccc(C(=O)OCC(CC)CCCC)cc1 (stereo not given) | inactive
CO[Si](CCCNCCN)(OC)OC | inactive
C[n+]1ccn(CCO)c1 | inactive
CS(=O)(=O)c1ccc(Cl)cc1 | inactive
OCc1ccc(Cl)cc1Cl | inactive
Brc1ccc(Oc2ccc(Br)cc2)cc1 | inactive
O=C(O)Cc1c[nH]c2ccccc12 | inactive
COC(=O)OC | inactive
O=[N+]([O-])c1cc(C(F)(F)F)ccc1Cl | inactive
COc1ccccc1[N+](=O)[O-] | inactive
